The source of these data is PubChem BioAssay.

Inconclusive results are not listed. Active and inactive are the calls of the source. Unless noted, cut-off not given; nearly all actives show AC50 up to about 30 µM.

The nature of experiment [1]: growth inhibition of DIPG glioma cells, dose response, cell-based, SU-DIPG-XIII, MIPE4.0, CellTiter-Glo, qHTS (AID 1347061; cut-off not given, nearly all actives have AC50 up to about 37 µM;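 further: cells exposed to compound for 48 hours before readout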). As to conditions: SU-DIPG-XIII viability, CellTiter-Glo ATP luminescence.
A short description of experiment [2]: growth inhibition of DIPG glioma cells, dose response, cell-based, JHH-DIPG-1, MIPE4.0, CellTiter-Glo, qHTS (AID 1347062; cut-off not given, nearly all actives have AC50 up to about 27 µM;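 on AC50: cells exposed to compound for two days before readout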). As to conditions: JHH-DIPG-1 viability, CellTiter-Glo ATP luminescence.
Experiment [3] can be described thus: growth inhibition of DIPG glioma cells, dose response, cell-based, SU-DIPG-IV, MIPE4.0, CellTiter-Glo, qHTS (AID 1347063).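 Further: compound exposure lasted 48 hours before the viability readout.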 To be noted: SU-DIPG-IV viability, CellTiter-Glo ATP luminescence.
Experiment [4] can be described thus: growth inhibition of DIPG glioma cells, dose response, cell-based, SU-DIPG-XIII, MIPE5.0, CellTiter-Glo, qHTS (AID 1347064; cut-off not given, nearly all actives have AC50 up to about 23 µM;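 on AC50: cells exposed to compound for 48 hours before the viability read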). To be noted: SU-DIPG-XIII viability, CellTiter-Glo ATP luminescence.
Experiment [5] in a line: viability loss in pontine glioma line – cell-based, SU-DIPG-XXV, MIPE5.0, CellTiter-Glo, qHTS, dose response (AID 1347065; cut-off not given, nearly all actives have AC50 up to about 26 µM;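 further: cells exposed to compound for 48 hours before ATP readout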). As to conditions: CellTiter-Glo ATP luminescence.
Experiment [6] can be described thus: SU-DIPG-VI glioma cell viability, MIPE4.0 library, CellTiter-Glo luminescence, qHTS (AID 1347066).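 Further: cells exposed to compound for 48 hours before readout.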 To be noted: CellTiter-Glo ATP luminescence.
A short description of experiment [7]: JHH-DIPG-1 glioma cell viability, MIPE5.0 library, CellTiter-Glo luminescence, qHTS (AID 1347067; cut-off not given, nearly all actives have AC50 up to about 26 µM;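 further: cells exposed to compound for 48 hours before readout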). As to conditions: JHH-DIPG-1 glioma viability, CellTiter-Glo ATP luminescence.
A short description of experiment [8]: SU-DIPG-XXV glioma cell viability, MIPE5.0 library, qHTS (AID 1347068; cut-off not given, nearly all actives have IC50 up to about 30 µM;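 further: cells exposed to compound for 48 hours before viability readout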).

Consider `Cc1ccc(NC(=O)Nc2cc(C(F)(F)F)ccc2F)cc1Nc1ccc2c(c1)NC(=O)/C2=C\c1ccc[nH]1`, for which the half-maximal activity concentration (AC50) in experiment [1] is 18.7 µM (active); in experiment [2], 18.7 µM (active); in experiment [3], 4.18 µM (active); in experiment [4], 8.33 µM (active); in experiment [5], 6.61 µM (active); in experiment [6], 3.72 µM (active). Also, the AC50 in experiment [7] is 10.5 µM (active). In addition, the IC50 in experiment [8] is 9.34 µM (active).

As to `C[C@@H]1CCO[C@H]2Cn3cc(C(=O)NCc4ccc(F)cc4F)c(=O)c(O)c3C(=O)N12`, the outcome in experiment [1] and in experiment [2] was inactive.

Consider `COc1ccc(Cc2ccc(NC(N)=O)cc2)cc1-c1cccc(Cl)c1`, for which the call in experiment [1], in experiment [2], in experiment [3], in experiment [4], in experiment [5] and in experiment [6] was inactive. In addition, the molecule was classed as inactive in experiment [7].

As for `CO[C@H]1C(=O)[C@]2(C)[C@@H](OC)C[C@H]3OC[C@@]3(OC(C)=O)[C@H]2[C@H](OC(=O)c2ccccc2)[C@]2(O)C[C@H](OC(=O)[C@H](O)[C@@H](NC(=O)OC(C)(C)C)c3ccccc3)C(C)=C1C2(C)C`, the molecule was called inactive in experiment [1], in experiment [2], in experiment [3], in experiment [4], in experiment [6] and in experiment [7]. Further, the AC50 in experiment [5] is 0.00186 µM (active).
